Rtt109 Vps75 – inhibitors of Candida albicans Rtt109/Vps75 histone acetyltransferase; 330,000 compounds, 0.16% hits; inhibition, % at 34.9 µM; Q5AAJ8; purified Rtt109/Vps75, ThioGlo CoA-SH fluorescence, 4 h;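 active means inhibition of at least 50% in every replicate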
LANA-H2A inh – blocks KSHV LANA binding to histone H2A/H2B; Q9QR71; cell-free LANA-H2A/H2B peptide, fluorescence polarization; inhibition, % (no concentration beside the values); 320,000 compounds, 0.6% hits; in the data active means inhibition mostly above about 10%, no sharp cut-off; inactive means mostly below about 6.7%
ALR H2O2 inh – blocks human ALR sulfhydryl oxidase activity. P55789. purified ALR, DTT oxidation, H2O2 HRP-luminol luminescence. inhibition, % (no concentration beside the values). 290,000 compounds, 3.8% hits. AID 485317;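 active means mean replicate inhibition above about 79%, with every replicate also reaching it, limit read from the data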
PRMT1 FP inh – inhibitors of human PRMT1. recombinant PRMT1, activity-based probe fluorescence polarization. inhibition, % at 2.79 µM. 370,000 compounds, 1.3% hits. AID 652257;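 active means inhibition above about 21% made by adding two undisclosed values, limit read from the data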
Target sequence (Q99873 whole entry, looked up): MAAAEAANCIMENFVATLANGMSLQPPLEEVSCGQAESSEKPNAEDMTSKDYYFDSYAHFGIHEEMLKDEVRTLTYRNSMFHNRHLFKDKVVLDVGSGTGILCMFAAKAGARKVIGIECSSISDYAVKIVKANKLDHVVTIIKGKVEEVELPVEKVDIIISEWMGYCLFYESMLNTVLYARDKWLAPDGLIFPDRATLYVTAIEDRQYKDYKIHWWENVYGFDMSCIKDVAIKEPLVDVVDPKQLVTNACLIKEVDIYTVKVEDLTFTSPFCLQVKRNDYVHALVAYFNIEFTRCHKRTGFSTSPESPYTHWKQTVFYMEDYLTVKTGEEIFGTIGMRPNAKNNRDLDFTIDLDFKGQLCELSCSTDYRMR
ABHD5 PLIN5 PPI – blocks binding of human ABHD5 to perilipin-5 | 360,000 compounds, 0.78% hits | Split G. princeps luciferase complementation, luminescence, 4 h | inhibition, % at 4 µM | Q00G26+Q8WTS1;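 active means inhibition above the mean inhibition across every tested compound plus 3 SD, cut at about 22% in these data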;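 further: 0% = DMSO only wells and the 100% control is not disclosed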
rCAG RNA binder – binds r(CAG) RNA repeats; r(CAG) RNA repeat, TO-PRO-1 dye displacement fluorescence; inhibition, % at 3 µM; 370,000 compounds, 1.3% hits; AID 651821;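 active means inhibition above the plate cutoff, the mean of all test compounds on that plate plus 3 SD, cut at about 35% in these data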;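 further: 0% = DMSO alone and 100% = 100 µM mitoxantrone as full dye displacement; higher means more dye released from RNA so lower well fluorescence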
Active calls of the source: *. Shown are actives, neighbours in structure and some others; about 5.9% of the full set was active somewhere.

Results for COc1ccc(C(=O)N2CCCC(Nc3ccc(F)c(F)c3)C2)c(OC)n1 (stereo not given) ?
Rtt109 Vps75: 5; LANA-H2A inh: 1; ALR H2O2 inh: 20; PRMT1 FP inh: 0; ABHD5 PLIN5 PPI: 3; rCAG RNA binder: -3

What do the screens show for `CCOc1ccc(-n2c(COc3ccc(C)cc3)nnc2SCC(=O)c2ccc3ccccc3c2)cc1`?
PRMT1 FP inh: -2; rCAG RNA binder: 7

How did COc1cccc(C(=O)CSc2nnc(-c3ccco3)n2CC2CCCO2)c1 (stereo not given) do in these assays?
Rtt109 Vps75: 4; LANA-H2A inh: 4; ALR H2O2 inh: 91*; PRMT1 FP inh: -2; ABHD5 PLIN5 PPI: -5; rCAG RNA binder: -4

Results for CC(=O)Nc1ccc2nc(NC(=O)c3ccc([N+](=O)[O-])s3)sc2c1 ?
LANA-H2A inh: 30*; ALR H2O2 inh: -4

What do the screens show for `Oc1ccc2ccccc2c1CNc1ccc2ccccc2c1`?
Rtt109 Vps75: 0; PRMT1 FP inh: 25*; ABHD5 PLIN5 PPI: -1; rCAG RNA binder: 23

Results for COc1ccccc1NCCC(=O)O ?
Rtt109 Vps75: -8; LANA-H2A inh: 0; PRMT1 FP inh: 0; ABHD5 PLIN5 PPI: 3; rCAG RNA binder: 0

How did CCCCNC(=O)CSc1nc(O)cc(=O)n1C1CCCC1 do in these assays?
Rtt109 Vps75: -14; LANA-H2A inh: 0; PRMT1 FP inh: 6; ABHD5 PLIN5 PPI: -2; rCAG RNA binder: 5

Results for O=C(Nc1cccc(C(F)(F)F)c1)C1=CC=CN2CCS(=O)(=O)N=C12 ?
Rtt109 Vps75: 8; LANA-H2A inh: 0; ALR H2O2 inh: 0; PRMT1 FP inh: 2; ABHD5 PLIN5 PPI: -5; rCAG RNA binder: 0

Results for CC1CCN(C(=O)CSCC(=O)Nc2nc(-c3cccs3)cs2)CC1 ?
Rtt109 Vps75: 1; LANA-H2A inh: -4; ALR H2O2 inh: 98*; PRMT1 FP inh: 4; ABHD5 PLIN5 PPI: 5; rCAG RNA binder: 3

Results for CCN(CC)S(=O)(=O)c1ccc(N=Nc2cc(C)cc(Br)c2O)cc1 ?
LANA-H2A inh: 4; ALR H2O2 inh: -10; PRMT1 FP inh: 1; ABHD5 PLIN5 PPI: 1; rCAG RNA binder: 10

What do the screens show for `CC(=O)NC(C)C(c1cccs1)N1CCN(c2ccccc2)CC1` (stereo not given)?
Rtt109 Vps75: 5; LANA-H2A inh: -1; ALR H2O2 inh: 99*; PRMT1 FP inh: -3; ABHD5 PLIN5 PPI: 2; rCAG RNA binder: -4

Results for CCc1ccc(CN2CCC(Oc3cc(C(=O)NC4CC4)ccc3OC)CC2)cc1 ?
PRMT1 FP inh: 3; ABHD5 PLIN5 PPI: 0; rCAG RNA binder: -1

What do the screens show for `CCOc1ccc(C(=O)NNC2CC(=O)N(Cc3ccc(Cl)cc3)C2=O)cc1OC` (stereo not given)?
Rtt109 Vps75: -7; LANA-H2A inh: 2; ALR H2O2 inh: 97*; PRMT1 FP inh: -2; ABHD5 PLIN5 PPI: 4; rCAG RNA binder: 16

What do the screens show for `CC(C(=O)Nc1ccccc1)N1CCN(C(=O)c2ccco2)CC1` (stereo not given)?
Rtt109 Vps75: 1; LANA-H2A inh: 68*; PRMT1 FP inh: -1; ABHD5 PLIN5 PPI: -8; rCAG RNA binder: 2

How did O=C(c1cccc(Cl)c1)C1CCCN(C(=O)c2ccoc2)C1 (stereo not given) do in these assays?
Rtt109 Vps75: -3; LANA-H2A inh: -6; ALR H2O2 inh: 37; PRMT1 FP inh: -3; ABHD5 PLIN5 PPI: 5; rCAG RNA binder: -5

Results for CCN(CC)c1ccc(-n2c(C)c(C(C)=O)c(C(C)=O)c2C)cc1 ?
Rtt109 Vps75: -2; LANA-H2A inh: 4; PRMT1 FP inh: 0; ABHD5 PLIN5 PPI: -2; rCAG RNA binder: -11

How did C[C@@H]1ON(C)[C@H]2C[C@H]3c4[nH]c5c(-c6ccc(F)cc6)cccc5c4CCN3C(=O)[C@@H]12 do in these assays?
PRMT1 FP inh: -2; rCAG RNA binder: 5

What do the screens show for `Cc1cc2c(cc1C)-n1nnnc1C(N1CCN(C(=O)OCc3ccccc3)CC1)C(=O)N2` (stereo not given)?
PRMT1 FP inh: -1; ABHD5 PLIN5 PPI: 6; rCAG RNA binder: 4

Results for O=S(=O)(CS(=O)(=O)c1ccc(Br)cc1)c1ccc(Br)cc1 ?
PRMT1 FP inh: 8; rCAG RNA binder: 6

How did O=C(CC1CCCCC1)c1c(O)c2ccccc2oc1=O do in these assays?
LANA-H2A inh: -5; ALR H2O2 inh: 97*; PRMT1 FP inh: 2; ABHD5 PLIN5 PPI: -9; rCAG RNA binder: 6

Results for COc1ccc(C(=O)Oc2ccc(=O)n(-c3ccccc3)n2)cc1 ?
Rtt109 Vps75: 7; LANA-H2A inh: 2; ALR H2O2 inh: 98*; PRMT1 FP inh: 2; ABHD5 PLIN5 PPI: 3; rCAG RNA binder: -1
